Inconclusive results are not listed. Calls of active or inactive are those of the source. How the source made its calls: active means hit-call score of the fitted dose curve at least 0.9, where 1 is the maximum; inconclusive means response in the unintended direction; inactive means score below 0.9.
biological target: human CYP1B1, CYP1B1 (gene 1545) (UniProt Q16678); test: NVS_ADME_hCYP1B1: NovaScreen (NVS) CYP450-related Enzyme Activity (ADME) Assay for human CYP1B1
Procedure: NVS_ADME_hCYP1B1 is a biochemical, single-readout assay that uses extracted gene-proteins in a cell-free assay. Measurements were taken 1 hour after chemical dosing in a 96-well plate.NVS_ADME_hCYP1B1 is one of one assay component(s) measured or calculated from the NVS_ADME_hCYP1B1 assay. It is designed to make measurements of enzyme activity, a form of enzyme reporter, as detected with fluorescence intensity signals by Fluorescence technology.Data from the assay component NVS_ADME_hCYP1B1 was analyzed into 1 assay endpoint. This assay endpoint, NVS_ADME_hCYP1B1, was analyzed in the positive analysis fitting direction relative to Acetonitrile as the negative control and baseline of activity. Using a type of enzyme reporter, loss-of-signal activity can be used to understand changes in the enzymatic activity as they relate to the gene CYP1B1. Furthermore, this assay endpoint can be referred to as a primary readout, because this assay has produced multiple assay endpoints where this one serves a enzymatic activity function. To generalize the intended target to other relatable targets, this assay endpoint is annotated to the cyp intended target family, where the subfamily is xenobiotic metabolism.
Binding assays used specific radioligands (tritiated, iodinated) with non-radioactive competitive displacement ligands in agonist or antagonist protocols (as indicated) and various reference compounds and inhibitors to titrate specific binding to receptors and transporters. Most enzyme assays (CYPs, kinases, phosphatases, proteases, HDACs) used recombinant protein and specific substrates (fluorescence mostly, some colorimetric and radioactive) and inhibitors, followed by a biochemical separation of substrate and product. All assays for the biochemical HTS were initially run in duplicate at a single concentration (10 uM for CYP450 assays and 25 uM for all others). Assay-chemical combinations meeting a pre-defined threshold (e.g., 30% inhibition and other criteria defined below) were then run in singleton concentration-response format with maximum concentration of 20 uM for CYPs and 50 uM for all others. Each assay was run with positive and negative controls, and concurrent controls on every plate. The follow-up (secondary) screen tested active chemical-pairs in concentration series, as well as a few additional assays not tested in the primary screen, some selected negative inactives, and several cases re-run in the concentration series for confirmatory purposes.

human CYP1B1, CYP1B1 (gene 1545), sequence (Q16678 whole entry, looked up): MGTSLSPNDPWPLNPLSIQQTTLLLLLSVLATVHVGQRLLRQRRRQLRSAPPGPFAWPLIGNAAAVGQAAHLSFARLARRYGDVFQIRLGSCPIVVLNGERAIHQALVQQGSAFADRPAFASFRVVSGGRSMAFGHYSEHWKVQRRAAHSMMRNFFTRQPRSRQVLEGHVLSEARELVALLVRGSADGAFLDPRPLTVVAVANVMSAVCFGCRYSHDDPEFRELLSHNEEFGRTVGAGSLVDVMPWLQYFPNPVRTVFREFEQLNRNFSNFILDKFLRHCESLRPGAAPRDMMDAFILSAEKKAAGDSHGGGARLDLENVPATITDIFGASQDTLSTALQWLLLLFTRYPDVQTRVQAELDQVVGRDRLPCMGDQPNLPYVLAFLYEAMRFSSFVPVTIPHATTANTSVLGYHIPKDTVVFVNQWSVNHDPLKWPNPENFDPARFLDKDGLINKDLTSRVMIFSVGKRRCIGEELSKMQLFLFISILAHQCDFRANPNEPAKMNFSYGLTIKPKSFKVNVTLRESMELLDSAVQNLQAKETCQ

Row | Compound | outcome | AC50
1 | CCCN(CCOc1c(Cl)cc(Cl)cc1Cl)C(=O)n1ccnc1 | inactive | –
2 | Cc1ccn2nc(S(=O)(=O)Nc3c(F)cccc3F)nc2n1 | inactive | –
3 | COP(=S)(OC)SCn1nnc2ccccc2c1=O | – | 498 nM (active)
4 | Cc1ccc(-c2c(Cl)nc(C#N)n2S(=O)(=O)N(C)C)cc1 | inactive | –
